# Measurements reported in PubChem BioAssay (NCATS).
# Inconclusive results are not listed. Activity calls are given as the source filed them. Unless noted, the call rests on the fitted dose curve; in most records, active means well fitted curve in the direction sought with a large enough effect in the repeat runs; inconclusive means weak or mixed curves; inactive means no such curve, though single readings can be large; an effect the other way counts as inactive or inconclusive.
# What was measured:
# [1] = biological target: Cytochrome P450 2D6 (Homo sapiens) (UniProt P10635); assay: Cytochrome P450 family 2 subfamily D member 6 (CYP2D6) small molecule antagonists: luciferase biochemical (cell-free) qHTS assay (AID 1645840); further: nearly all actives have a fitted effect of over 55% in size; further: potency means the concentration at half of the fitted maximal effect
# Summary of the method: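 P450-Glo luminescent screen: recombinant CYP2D6 enzyme–proluciferin substrate mix preincubated with compound 10 min at room temperature, then NADPH regeneration added for 1 h at room temperature. Detection reagent added for 20 min; luciferin light read as relative luminescence units.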
# [2] = biological target: Cytochrome P450 3A4 (Homo sapiens) (UniProt P08684); assay: Cytochrome P450 family 3 subfamily A member 4 (CYP3A4) small molecule antagonists: luciferase qHTS assay (AID 1645841); further: nearly all actives have a fitted effect of over 45% in size; further: potency means the concentration at half of the fitted maximal effect
# Summary of the method: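 Luminescent CYP3A4 activity readout: compounds plus enzyme-substrate mix 10 min at room temperature, reaction started with NADPH regenerating system for 1 h, stopped with detection reagent, read after 20 min. Ketoconazole served as control.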
# [3] = biological target: Cytochrome P450 2C9 (Homo sapiens) (UniProt P11712); assay: Cytochrome P450 family 2 subfamily C member 9 (CYP2C9) small molecule antagonists: luciferase biochemical (cell-free) qHTS assay (AID 1645842); further: nearly all actives have a fitted effect of over 55% in size; further: potency means the concentration at half of the fitted maximal effect
# Summary of the method: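 Luminescence, after 20 min with luciferin detection reagent, reflected CYP2C9 turnover during a 1 h NADPH-driven reaction at 37C. Enzyme-substrate mix contained 0.4% bovine serum albumin and was preincubated with compound 10 min at room temperature.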
# [4] = biological target: Cytochrome P450 3A4 (Homo sapiens) (UniProt P08684); assay: qHTS Assay for Activators of Cytochrome P450 3A4 (AID 885; active means well fitted curve in the direction sought with a large enough effect; an effect the other way counts as inactive or inconclusive; further: nearly all actives have a fitted effect of over 65% in size)
# Summary of the method: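 Signal was normalized against complete inhibition by 57 uM ketoconazole. The reaction used 20nM CYP3A4 with 25uM Luciferin-PPXE, 10-min compound preincubation and a 60-min NADPH-supported step at RT.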
# [5] = Confirmation and Secondary Assay for Modulators of Hemoglobin Beta Chain Splicing at IVS2 705 locus (AID 930; active means well fitted curve in the direction sought with a large enough effect; an effect the other way counts as inactive or inconclusive;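 further: HeLa cells stably expressing the EGFP-705 splicing reporter; GFP fluorescence per well restored by corrected splicing of the IVS2-705 intron in EGFP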)
# Summary of the method: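 HeLa IVS2-705 EGFP reporter cells, 500/well, compound 2 d at 37C; correct splicing yields fluorescent EGFP. Control: 500 nM antisense PNA. Read-out: total peak GFP intensity.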
# [6] = biological target: ATP-dependent 6-phosphofructokinase (Trypanosoma brucei brucei) (UniProt O15648); assay: qHTS Assay to Find Inhibitors of T. brucei phosphofructokinase: hit validation (AID 492961; active means well fitted curve in the direction sought with a large enough effect; an effect the other way counts as inactive or inconclusive;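 further: luminescence reports ADP formed as PFK phosphorylates fructose-6-phosphate with ATP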)
# Summary of the method: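 In this biochemical qHTS validation, titrated compounds were tested against 1.25 nM PFK with 0.1 mM ATP and 0.5 mM F6P. Percent activity came from controls lacking or containing enzyme.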
# [7] = biological target: Ubiquitin carboxyl-terminal hydrolase 1 (Homo sapiens) (UniProt O94782); assay: Inhibitors of USP1/UAF1: Pilot qHTS (AID 504865; active means well fitted curve in the direction sought with a large enough effect; an effect the other way counts as inactive or inconclusive;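 further: rhodamine fluorescence freed from ubiquitin-rhodamine substrate followed over time; top concentration of the series differs between compounds; nearly all actives have a fitted effect of over 35% in size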)
# Summary of the method: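 Enzyme-free wells gave the negative control, while test wells held 1nM USP1/UAF1 preincubated with compound for 15 min at room temperature. Ub-Rho at 150nM final started the reaction, and fluorescence at 480/540 nm was recorded kinetically.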
# [8] = biological target: Luciferin 4-monooxygenase (Photinus pyralis) (UniProt P08659); assay: Biochemical firefly luciferase enzyme assay for NPC (AID 624030; active means well fitted curve in the direction sought with a large enough effect; an effect the other way counts as inactive or inconclusive;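 further: purified P. pyralis luciferase at 10 nM with luciferin and ATP substrate; nearly all actives have a fitted effect of over 70% in size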)
# Summary of the method: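 Direct inhibition of firefly luciferase enzyme (10 nM final, 50 mM Tris Acetate) assessed by luminescence within 5 minutes. Percent activity scaled between DMSO and PTC124 positive control, with concentration-effect curves classified by fit quality and response.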
# [9] = S16 Schwann cell viability assay (CellTiter-Glo assay) (AID 624031; active means well fitted curve in the direction sought with a large enough effect; an effect the other way counts as inactive or inconclusive;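 further: native untransfected S16 rat Schwann cells; cellular ATP luminescence as a viability measure; nearly all actives have a fitted effect of over 70% in size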)
# Summary of the method: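 Following overnight culture in 10% FBS DMEM, parental S16 rat Schwann cells are dosed for 24 h at 37 °C. Viability is read as CellTiter-Glo luminescence and expressed as % activity relative to DMSO (0%) and no-cell wells.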
# [10] = S16 Schwann cell PMP22 intronic element firefly luciferase assay (AID 624032; active means well fitted curve in the direction sought with a large enough effect; an effect the other way counts as inactive or inconclusive; further: nearly all actives have a fitted effect of over 30% in size)
# Summary of the method: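 Luciferase reporter of PMP22 intronic-element expression in stably transfected S16 rat Schwann cells, read by ONE-Glo luminescence after 24 h compound exposure at 37 C. Activity scaled between DMSO (0%) and positive-control PTC124; concentration-effect curves quality-classified.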
# [11] = S16 Schwann cell PMP22 intronic element beta-lactamase assay (AID 624044; calls by dose curve; further: nearly all actives have a fitted effect of over 15% in size)
# Summary of the method: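 Rat S16 Schwann cells with beta-Lac driven by a PMP22 intronic element, compound-treated 24 h at 37 °C. LiveBLAzer FRET B/G read: 460 nm normalized to potassium clavulanate vs DMSO; 535 nm FRET as viability; concentration-effect curves classified.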
# CP238 = assay: qHTS profiling for inhibitors of Plasmodium falciparum proliferation (AID 504749; active means well fitted curve in the direction sought with a large enough effect; an effect the other way counts as inactive or inconclusive; further: nearly all actives have a fitted effect of over 60% in size); settings: P. falciparum in erythrocytes, SYBR Green DNA, 72 h; series mostly up to 12.8 µM
# Summary of the method: (§1)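 Three-day growth assay of blood-stage parasites in erythrocytes (0.3% parasitemia, 2.5% hematocrit) at 37 C, 5% CO2, quantified by SYBR Green DNA staining after overnight detergent lysis.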
# CP286 = assay: as above; settings: P. falciparum in erythrocytes, SYBR Green DNA, 72 h; series mostly up to 12.8 µM
# Summary of the method: as §1
# Chain of Cytochrome P450 3A4 (Homo sapiens) (P08684 whole entry, looked up): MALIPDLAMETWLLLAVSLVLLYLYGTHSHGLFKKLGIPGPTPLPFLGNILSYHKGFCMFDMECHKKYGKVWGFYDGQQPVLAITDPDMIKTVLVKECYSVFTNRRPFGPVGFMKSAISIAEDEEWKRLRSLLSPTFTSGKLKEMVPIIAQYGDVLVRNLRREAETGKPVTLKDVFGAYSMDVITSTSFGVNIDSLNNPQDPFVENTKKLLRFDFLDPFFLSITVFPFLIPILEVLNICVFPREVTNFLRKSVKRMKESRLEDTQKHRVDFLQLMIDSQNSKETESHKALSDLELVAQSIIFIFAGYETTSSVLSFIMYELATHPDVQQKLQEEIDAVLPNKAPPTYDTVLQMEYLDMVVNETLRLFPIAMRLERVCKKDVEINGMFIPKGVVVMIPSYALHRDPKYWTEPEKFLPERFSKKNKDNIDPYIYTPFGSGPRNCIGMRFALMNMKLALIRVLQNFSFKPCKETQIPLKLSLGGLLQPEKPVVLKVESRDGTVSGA
# Chain of Cytochrome P450 2C9 (Homo sapiens) (P11712 whole entry, looked up): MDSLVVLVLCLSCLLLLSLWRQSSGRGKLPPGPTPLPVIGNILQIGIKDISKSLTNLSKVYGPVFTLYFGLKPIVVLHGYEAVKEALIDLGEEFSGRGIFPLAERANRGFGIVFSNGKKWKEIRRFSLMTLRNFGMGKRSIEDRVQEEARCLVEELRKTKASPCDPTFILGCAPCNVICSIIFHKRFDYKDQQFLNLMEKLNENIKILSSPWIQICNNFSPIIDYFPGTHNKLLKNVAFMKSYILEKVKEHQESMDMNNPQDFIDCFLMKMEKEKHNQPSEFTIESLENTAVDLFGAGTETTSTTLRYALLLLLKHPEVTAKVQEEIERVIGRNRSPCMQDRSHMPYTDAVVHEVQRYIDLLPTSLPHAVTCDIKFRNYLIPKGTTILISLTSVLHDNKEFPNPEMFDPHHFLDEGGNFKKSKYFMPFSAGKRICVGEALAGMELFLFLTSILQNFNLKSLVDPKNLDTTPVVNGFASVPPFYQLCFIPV
# Chain of Cytochrome P450 2D6 (Homo sapiens) (P10635 whole entry, looked up): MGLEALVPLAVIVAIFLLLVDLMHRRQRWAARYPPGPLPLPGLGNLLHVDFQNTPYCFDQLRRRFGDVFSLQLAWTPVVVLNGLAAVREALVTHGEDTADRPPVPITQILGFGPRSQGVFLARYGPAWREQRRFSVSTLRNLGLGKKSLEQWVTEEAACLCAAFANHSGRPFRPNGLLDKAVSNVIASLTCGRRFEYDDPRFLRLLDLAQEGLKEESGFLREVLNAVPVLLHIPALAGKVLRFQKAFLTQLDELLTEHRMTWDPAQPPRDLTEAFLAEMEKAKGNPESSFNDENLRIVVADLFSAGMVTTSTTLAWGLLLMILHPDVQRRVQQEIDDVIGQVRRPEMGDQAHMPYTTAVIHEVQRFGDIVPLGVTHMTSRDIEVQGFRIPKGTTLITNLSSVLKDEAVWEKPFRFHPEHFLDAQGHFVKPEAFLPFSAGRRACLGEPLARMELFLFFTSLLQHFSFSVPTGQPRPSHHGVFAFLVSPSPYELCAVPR
# Chain of ATP-dependent 6-phosphofructokinase (Trypanosoma brucei brucei) (O15648 whole entry, looked up): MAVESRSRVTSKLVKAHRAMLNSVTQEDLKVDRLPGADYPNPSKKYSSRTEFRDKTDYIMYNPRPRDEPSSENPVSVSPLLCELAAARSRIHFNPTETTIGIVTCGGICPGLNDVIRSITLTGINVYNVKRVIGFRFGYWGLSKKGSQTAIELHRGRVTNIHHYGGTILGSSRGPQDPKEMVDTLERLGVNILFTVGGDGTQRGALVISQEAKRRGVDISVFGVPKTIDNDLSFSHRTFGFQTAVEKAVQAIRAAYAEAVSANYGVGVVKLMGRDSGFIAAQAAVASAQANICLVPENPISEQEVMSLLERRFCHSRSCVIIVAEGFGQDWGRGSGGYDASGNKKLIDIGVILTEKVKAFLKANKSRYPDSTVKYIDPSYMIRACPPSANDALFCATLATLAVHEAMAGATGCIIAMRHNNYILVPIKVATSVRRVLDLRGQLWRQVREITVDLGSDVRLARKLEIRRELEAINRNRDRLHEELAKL
# Chain of Ubiquitin carboxyl-terminal hydrolase 1 (Homo sapiens) (O94782 whole entry, looked up): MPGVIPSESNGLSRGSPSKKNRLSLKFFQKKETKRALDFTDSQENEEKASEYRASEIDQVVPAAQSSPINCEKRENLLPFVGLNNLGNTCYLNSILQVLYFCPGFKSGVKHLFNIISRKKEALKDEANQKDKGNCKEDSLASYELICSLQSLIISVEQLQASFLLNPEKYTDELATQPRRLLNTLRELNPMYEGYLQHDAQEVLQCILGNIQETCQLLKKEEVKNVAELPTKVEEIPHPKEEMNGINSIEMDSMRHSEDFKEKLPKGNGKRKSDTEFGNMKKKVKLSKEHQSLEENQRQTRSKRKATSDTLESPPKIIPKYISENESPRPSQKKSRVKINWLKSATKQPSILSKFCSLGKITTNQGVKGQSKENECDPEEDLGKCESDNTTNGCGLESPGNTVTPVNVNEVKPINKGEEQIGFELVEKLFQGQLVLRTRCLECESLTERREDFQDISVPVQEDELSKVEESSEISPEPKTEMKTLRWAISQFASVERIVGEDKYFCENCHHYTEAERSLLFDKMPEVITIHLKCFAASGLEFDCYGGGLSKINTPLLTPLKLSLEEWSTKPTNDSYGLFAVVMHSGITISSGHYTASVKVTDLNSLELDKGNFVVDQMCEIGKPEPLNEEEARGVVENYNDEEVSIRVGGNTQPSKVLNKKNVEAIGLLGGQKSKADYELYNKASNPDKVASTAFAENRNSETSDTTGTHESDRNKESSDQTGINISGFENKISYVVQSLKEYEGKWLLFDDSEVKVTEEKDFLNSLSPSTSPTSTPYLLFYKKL
# Chain of Luciferin 4-monooxygenase (Photinus pyralis) (P08659 whole entry, looked up): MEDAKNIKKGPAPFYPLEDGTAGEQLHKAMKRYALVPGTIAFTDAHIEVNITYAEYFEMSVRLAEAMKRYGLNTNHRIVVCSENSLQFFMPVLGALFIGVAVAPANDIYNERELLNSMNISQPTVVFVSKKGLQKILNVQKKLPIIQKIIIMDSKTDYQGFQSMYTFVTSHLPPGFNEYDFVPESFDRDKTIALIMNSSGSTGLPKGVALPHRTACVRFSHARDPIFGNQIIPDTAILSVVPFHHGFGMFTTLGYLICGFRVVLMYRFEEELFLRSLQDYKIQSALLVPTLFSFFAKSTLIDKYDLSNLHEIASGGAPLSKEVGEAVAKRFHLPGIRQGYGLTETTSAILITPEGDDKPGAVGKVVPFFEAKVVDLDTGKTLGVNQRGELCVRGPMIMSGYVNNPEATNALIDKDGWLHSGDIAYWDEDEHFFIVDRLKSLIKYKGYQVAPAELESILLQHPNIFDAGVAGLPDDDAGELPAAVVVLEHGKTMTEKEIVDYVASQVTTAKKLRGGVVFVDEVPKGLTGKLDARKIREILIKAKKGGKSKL
smiles,measurement,setting,value
Cc1ccc(-n2nc3c(N4CCCC(C(=O)NCc5ccccc5C)C4)nnc(C)c3c2C)cc1 (stereo not drawn),Potency,[1],9.52 µM (active)
same,Potency,[2],1.69 µM (active)
same,Potency,[3],2.68 µM (active)
Cc1ccc(CSc2nc3ccncc3n2Cc2nc(-c3ccccc3C)oc2C)cc1,Potency,[1],2.39 µM (active)
same,Potency,[3],7.56 µM (active)
O=C(O)CN(CC(=O)O)Cc1cc2c(-c3ccccc3C(=O)O)c3cc(CN(CC(=O)O)CC(=O)O)c(=O)cc-3oc2cc1O,Potency,[4],inactive
same,Potency,[5],inactive
same,outcome,[6],inactive
same,Potency,[7],inactive
same,Potency,[8],inactive
same,outcome,[9],inactive
same,Potency,[10],inactive
same,Potency,[11],inactive
same,Potency,[1],inactive
same,Potency,[2],inactive
same,Potency,[3],inactive
same,Potency,CP238,inactive
same,Potency,CP286,inactive
CN(C)S(=O)(=O)c1ccc(S(=O)(=O)N(Cc2ccccc2Cl)C[C@@H]2CCCO2)cc1,Potency,[1],inactive
same,Potency,[3],9.52 µM (active)
Cc1[nH]n2c(=O)cc(-c3ccccc3Cl)nc2c1-c1ccccc1,Potency,[1],16.9 µM (active)
NC(=O)C(c1ccccc1)(c1ccccc1)[C@H]1CCN(CCc2ccc3c(c2)CCO3)C1,Potency,[1],0.0425 µM (active)
same,Potency,[3],8.49 µM (active)
COc1ccc(CCNc2nc(SCc3ccccc3Cl)nc3ccccc23)cc1OC,Potency,[1],0.756 µM (active)
same,Potency,[3],0.19 µM (active)
CCCCn1cnc2cc(NCc3ccccc3Cl)ccc21,Potency,[1],0.12 µM (active)
same,Potency,[3],2.13 µM (active)
C[S+](=O)([O-])Nc1ccc(-c2ccc3nc(-c4cccc(OC(F)(F)F)c4)[nH]c3c2)cc1,Potency,[1],inactive
same,Potency,[2],inactive
Cc1ccc(-n2c(SCc3cccc(F)c3)nc3[nH]ncc3c2=O)cc1C,Potency,[1],8.49 µM (active)
same,Potency,[3],1.51 µM (active)
Cc1ccc2nc3c(cc(C#N)c(=O)n3-c3nnc(SCc4ccccc4)s3)c(=O)n2c1,Potency,[1],inactive
same,Potency,[3],3.79 µM (active)
N#C/C(=C/c1ccccc1Cl)c1nc2ccccc2c(=O)[nH]1,Potency,[1],inactive
same,Potency,[3],3.38 µM (active)
CCOC(=O)N1CCc2c(sc3c2c(=O)n(CCc2ccccc2)c(=O)n3CC(=O)Nc2cccc(C)c2)C1,Potency,[1],1.07 µM (active)
same,Potency,[3],1.69 µM (active)
Cc1c(Cl)cccc1NC(=O)Cn1cc(C(=O)C2CCCCC2)c2ccccc21,Potency,[1],5.35 µM (active)
same,Potency,[3],2.13 µM (active)
COc1ccc(CNC(=O)Nc2ccc3c(c2)N(C)C(=O)c2ccccc2S3)cc1OC,Potency,[1],9.52 µM (active)
same,Potency,[3],inactive
COc1ccc(-n2nc3c(N4CCCC(C(=O)NCCc5ccccc5C)C4)nnc(C)c3c2C)cc1 (stereo not drawn),Potency,[1],2.68 µM (active)
same,Potency,[3],0.674 µM (active)
COCCCNC(=O)C(=O)Nc1c2c(nn1-c1cccc(Cl)c1)CSC2,Potency,[1],inactive
same,Potency,[3],8.49 µM (active)
Oc1c(C(c2ccc(Cl)cc2Cl)N2CCN(Cc3ccccc3)CC2)sc2nc(-c3ccco3)nn12 (stereo not drawn),Potency,[1],7.56 µM (active)
same,Potency,[3],6.01 µM (active)
CCOC(=O)c1ccc(N2C(=O)c3n[nH]c(-c4ccco4)c3C2c2ccc(C)cc2)cc1 (stereo not drawn),Potency,[1],inactive
same,Potency,[3],2.39 µM (active)
COC(=O)c1c(SCC(=O)Nc2cc(C)cc(C)c2)[nH]c2ccccc2c1=O,Potency,[1],inactive
same,Potency,[3],21.3 µM (active)
CCc1ccc(C2=CC(c3cccc(C)c3)n3c(nc4ccccc43)N2)cc1 (stereo not drawn),Potency,[1],9.52 µM (active)
same,Potency,[3],6.01 µM (active)
Cc1ccc(S(=O)(=O)Nc2nc3n(n2)C(c2ccc(F)cc2)C=C(c2ccccc2)N3)cc1 (stereo not drawn),Potency,[1],inactive
same,Potency,[3],inactive
CCOc1ccccc1NC(=O)Nc1nnc(N2CCCC(C)C2)s1 (stereo not drawn),Potency,[1],inactive
same,Potency,[3],10.7 µM (active)
CC1=C(C(=O)Nc2cccc(-c3cn[nH]c3)c2)C(c2ccccc2Cl)N=C(Nc2nc3ccccc3o2)N1 (stereo not drawn),Potency,[1],21.3 µM (active)
same,Potency,[3],1.07 µM (active)
CC(C)(C)c1ccc(S(=O)(=O)c2cnc(SCC(=O)Nc3ccc(F)c(Cl)c3)[nH]c2=O)cc1,Potency,[1],16.9 µM (active)
same,Potency,[3],0.536 µM (active)
Cc1ccc(C)c(NC(=O)C2CCN(S(=O)(=O)c3c(C)noc3/C=C/c3cccs3)CC2)c1,Potency,[1],2.39 µM (active)
same,Potency,[3],0.849 µM (active)
